Test results: PubChem BioAssay (NCATS)
Results filed as inconclusive are left out. The source made the active and inactive calls. The call rests on the fitted dose curve; in most records, active means well fitted inhibition curve with a large enough effect; inconclusive means small, poorly fitted or top-dose-only effect; inactive means flat fitted curve, though single readings scatter.

Tests used:
Test in all cases: qHTS profiling for inhibitors of Plasmodium falciparum proliferation (AID 504749); further: nearly all actives have a fitted effect of over 60% in size
Details in all cases: P. falciparum in erythrocytes, SYBR Green DNA, 72 h; series mostly up to 28.7 µM
CP252 = test system: CP252
In short: (§1)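 P. falciparum-infected erythrocytes (0.3% parasitemia, 2.5% hematocrit final) were exposed to compounds for 72 h at 37 C in 5% CO2, then lysed with SYBR Green buffer overnight at room temperature; parasite DNA fluorescence was normalized to artemisinin and DMSO controls.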

CP256 = test system: CP256
In short: as §1

CP260 = test system: CP260
In short: as §1

CP262 = test system: CP262
In short: as §1

CP265 = test system: CP265
In short: as §1

CP266 = test system: CP266
In short: as §1

CP269 = test system: CP269
In short: as §1

CP291 = test system: CP291
In short: as §1

CP297 = test system: CP297
In short: as §1

CP305 = test system: CP305
In short: as §1

CP315 = test system: CP315
In short: as §1

CP325 = test system: CP325
In short: as §1

CP329 = test system: CP329
In short: as §1

CP335 = test system: CP335
In short: as §1

DFO2036 = test system: DFO2036
In short: as §1

DIV14 = test system: DIV14
In short: as §1

DIV30 = test system: DIV30
In short: as §1

Dd2 = test system: Dd2
In short: as §1

ECU = test system: ECU
In short: as §1

FAB9 = test system: FAB9
In short: as §1

GB4 = test system: GB4
In short: as §1

ICS = test system: ICS
In short: as §1

JCK = test system: JCK
In short: as §1

N140 = test system: N140
In short: as §1

P93_24 = test system: P93_24
In short: as §1

P94_40 = test system: P94_40
In short: as §1

PAD = test system: PAD
In short: as §1

PC26 = test system: PC26
In short: as §1

PC49 = test system: PC49
In short: as §1

SC27B = test system: SC27B
In short: as §1

TAB165 = test system: TAB165
In short: as §1

W2 = test system: W2
In short: as §1

Measured: Potency
Potency means the concentration at half of the fitted maximal effect.

C[C@@H]1C[C@H]2[C@H]3C[C@@H](F)C4=CC(=O)C=C[C@]4(C)[C@@]3(Cl)[C@@H](O)C[C@@]2(C)[C@@H]1C(=O)COC(=O)C(C)(C)C
active: CP260 12.6 µM | CP335 12 µM | Dd2 12.6 µM | ICS 6.31 µM | W2 10.7 µM
inactive: all other assays above
